Only some compounds are listed: those with a hit (about 3.6% of all), similar ones and a draw of the others.
Anthrax LF inh2: Bacillus anthracis LF protease inhibitors, primary screen, biochemical, multiplex microsphere, MLPCN library. Lethal factor (Bacillus anthracis), P15917. multiplex microsphere protease cleavage assay. inhibition, % at 10 µM. 360,000 tested, 0.12% active. AID 588501, 2011; also: plate controls were buffer without enzyme for full effect and enzyme alone for no effect
BoNT A protease: BoNT/A light chain protease inhibitors, primary screen, biochemical, flow cytometry, MLPCN library; AID 588499, 2011; multiplex microsphere protease substrate cleavage; Botulinum neurotoxin type A light chain protease (Clostridium botulinum A str. ATCC 3502); inhibition, % at 10 µM; 360,000 tested, 0.17% active; also: plate controls were buffer without enzyme for full effect and enzyme alone for no effect
MazEF act: activators of E. coli MazEF toxin-antitoxin RNase, primary screen, biochemical, fluorescence, uHTS | Endoribonuclease toxin MazF (Escherichia coli (strain K12)), P0AE70 | FAM/BHQ RNA-DNA oligo cleavage fluorescence, 5 h | activation, % at 20 µM | 350,000 tested, 0.32% active; in the data active = activation above about 50%
Target sequence (P0AE70 whole entry, looked up): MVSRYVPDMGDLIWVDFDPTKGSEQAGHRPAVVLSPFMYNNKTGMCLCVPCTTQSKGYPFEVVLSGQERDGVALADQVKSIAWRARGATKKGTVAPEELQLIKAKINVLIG
Autofluor counter: compound fluorescence in toxin protease inhibitor counterscreen; fluorescence intensity (concentration not given with the values); 360,000 tested, 3.1% active; compound autofluorescence counterscreen, microsphere flow cytometry; stronger effect = higher value; in the data active = fluorescence intensity above about 16000; inconclusive = no clear call, values can overlap the other calls
BoNT F protease: BoNT/F light chain protease inhibitors, primary screen, biochemical, flow cytometry, MLPCN library; Multiplex microsphere protease cleavage assay; inhibition, % at 10 µM; 360,000 tested, 0.22% active; in the data active = inhibition above about 35%, passing the limit was not always enough; inconclusive = no clear call, values can overlap the other calls; also: plate controls were buffer without enzyme for full effect and enzyme alone for no effect
Numbers without * were called inactive; ? = inconclusive; . = not tested or not shown. Rule as the data show it, unless noted: active = inhibition above about 30%; inconclusive = no clear call, values can overlap the other calls; inactive = below that.

SMILES | Anthrax LF inh2 | BoNT A protease | MazEF act | Autofluor counter | BoNT F protease
O=C(NCC(c1ccco1)N1CCN(c2ccccc2F)CC1)C(=O)NC1CCCC1 (configuration not stated) | -3 | 1 | -3 | 5168 | -8
COc1ccc(CCNC(=O)Cn2nnc(-c3cccc(OC)c3OC)n2)cc1OC | -2 | -1 | 7 | 22884* | -3
O=C(O)C(C(=O)Oc1ccccc1)C(C(=O)O)C(=O)Oc1ccccc1 (configuration not stated) | 2 | 0 | 5 | 3636 | 6
O=C1c2ccccc2C(=O)N1CCCn1ccnc1 | 13 | 1 | -7 | 3039 | ?
O=C(OC1CSc2nc3ccccc3n2C1)c1ccco1 (configuration not stated) | -5 | 1 | 7 | 21891* | 0
CN1CCN(S(=O)(=O)c2ccc(NC(=O)c3ccc(F)cc3Cl)cc2)CC1 | 26 | 4 | 10 | 3183 | 47*
COc1ccc(CCNC(=O)c2cc(-c3ccccc3)c(N3CCOCC3)s2)cc1OC | -3 | 0 | 2 | 6846 | -7
CCc1c(C)nc2c(C#N)c[nH]n2c1=O | 3 | 3 | 9 | 8422 | 7
Cc1cccc(OCC(=O)NCCN2CCOCC2)c1 | -2 | -2 | -7 | 20366* | -5
Cn1nc(-c2ccccc2)c(CSc2ccccc2Cl)c1Cl | -3 | -2 | 1 | 10460 | 25
COC(=O)C(N)Cc1ccc(O)c(O)c1 (configuration not stated) | -6 | -1 | -9 | 2865 | -12
COc1ccccc1N(C(=O)c1snc(C(N)=O)c1N)C(C(=O)NC1CCCC1)c1ccco1 (configuration not stated) | -1 | -1 | 3 | 23621* | -2
Cc1cc2nc(C)n(CCCNC(=O)Nc3ccc(C#N)cc3)c2cc1C | -2 | -1 | 8 | 2705 | -1
COc1ccc(C(=O)Nc2ccc3c(c2)nc(CCNC(C)=O)n3C)cc1 | 0 | 0 | -7 | 20535* | -2
CN(C)/C=N/c1ncc(C(=O)c2ccc(Cl)cc2)s1 | 2 | 1 | 1 | 22056* | 1
Fc1ccc(Br)cc1C1C=C(c2ccc(Br)cc2)Nc2ncnn21 (configuration not stated) | -1 | -5 | 2 | 22136* | -7
O=C(Cc1ccc(-c2ccccc2)cc1)NCc1ccccc1 | 1 | 2 | 0 | 9994 | 11
COc1ccc(-c2nnc(C(C)Nc3cccc(C(=O)NC4CC4)c3)o2)cc1 (configuration not stated) | 0 | 3 | -1 | 4931 | -7
Cc1cc(N)ccc1NC(=O)CN1CCCC1 | -13 | -3 | 1 | 3942 | -3
COC(=O)CN(n1cnnc1)S(=O)(=O)c1ccccc1 | -6 | 2 | -1 | 22038* | 4
CC(C)c1ccc(C2(C)NC(=O)N(CC(=O)NC3CCCC(C)C3C)C2=O)cc1 (configuration not stated) | 1 | 0 | 1 | 3939 | 2
CC(C)(C)C1CCc2onc(C(=O)NCc3ccc(F)cc3)c2C1 (configuration not stated) | 0 | 1 | 2 | 22455* | 0
COCCCNC(=O)CCCn1c(=O)[nH]c2ccccc2c1=O | -2 | -1 | 4 | 4262 | -13
CCOC(=O)C1=C(C)NC(=O)NC1c1cccc(OC)c1OCc1ccccc1Cl (configuration not stated) | -3 | ? | -2 | 23671* | -2
CN1CCC(N(C)C(=O)c2cc(S(=O)(=O)N(C)c3ccccc3)ccc2Cl)CC1 | 1 | -1 | -4 | 4273 | 3
SMILES | Anthrax LF inh2 | BoNT A protease | MazEF act | Autofluor counter | BoNT F protease
COc1ccccc1COC(=O)Nc1c(C)nn(C)c1Cl | -1 | ? | 7 | 18871* | 2
O=C(NCc1ccccc1)C(c1ccccc1)N(C(=O)c1csnn1)C1CC1 (configuration not stated) | -8 | 0 | -2 | 4029 | -7
CN1CCN(c2ccc(NC(=O)c3ccc(-c4ccc(Cl)cc4)o3)cc2)CC1 | -7 | -2 | 7 | 5881 | -18
CN1CCN(Cc2cccc(Oc3ccccc3)c2)CC1 | -4 | 1 | 4 | 9643 | 5
COCCn1c(-c2ccc(-c3ccc([N+](=O)[O-])cc3Br)o2)nc2c1c(=O)[nH]c(=O)n2CC(C)C | 11 | 24 | 98* | 4801 | 9
Cc1cc(C(F)(F)F)nn1Cc1n[nH]c(=S)n1-c1ccc(Cl)cc1 | 3 | 0 | 2 | 19410* | 1
CCOc1ccc2[nH]c(=O)c(C(c3nnnn3C3CCCCC3)N3CCN(C)CC3)cc2c1 (configuration not stated) | 6 | 1 | 7 | 8586 | 3
NC(=O)CSc1nnc(-c2ccc(S(=O)(=O)N3CCCC3)cc2)o1 | 0 | 0 | 3 | 10271 | 3
CN(Cc1nc(-c2ccncc2)no1)S(=O)(=O)c1ccc(Cl)cc1 | -4 | 2 | 3 | 21129* | 3
Cc1ccccc1N=Cc1ccc[nH]1 | 11 | 0 | 9 | 3663 | ?
Cc1ccc2nc(-c3cccc(NC(=O)c4ccc5c(c4)OCCO5)c3)oc2c1 | -5 | ? | -47 | 21708* | -4
COc1ccc(-c2cc(-c3ccccc3O)[nH]n2)cc1OC | -8 | 0 | 6 | 9833 | -14
O=C(Nc1ccccc1NC(=O)NC1CCCCC1)NC1CCCCC1 | -2 | ? | 1 | 16874* | -3
O=C(c1ccco1)N1CCN(CC2CC3C=CC2C3)CC1 (configuration not stated) | 0 | 1 | 4 | 20016* | 2
CC(C)CCNC(=O)c1cnn2c(C(F)(F)F)cc(-c3ccco3)nc12 | -5 | 7 | -3 | 19781* | 7
COc1ccccc1OCCNc1ccc(S(=O)(=O)N2CCCC2)cn1 | . | . | 167* | . | .
O=C(Nc1cnccn1)C1c2ccccc2Oc2ccccc21 | -1 | 2 | 5 | 19665* | 2
Cc1cc(Br)cn2c(Cc3cccc(F)c3)c(-c3ccccc3)nc12 | 1 | 1 | . | 6842 | 3
CCn1c(NCc2ccco2)nc2c1c(=O)n(C)c(=O)n2C | 1 | -1 | 40 | 21102* | -2
COCCNC(=O)CN(Cc1ccc(Cl)cc1)S(C)(=O)=O | 0 | 1 | -6 | 20349* | 0
Cc1ccc(Cl)cc1N1CCN(S(=O)(=O)c2ccc3c(c2)CC(=O)N3C)CC1 | -2 | 1 | 0 | 5456 | 0
CCOC(=O)CSc1nc2sc3c(c2c(=O)n1C1CCCCC1)CCN(C)C3 | 49* | 74* | 4 | 4970 | 15

Assay outcomes as filed in PubChem.
